Several values for one entry are separate records, joined by “and”; a condition that tells them apart may be missing. Identical values can stand only once. Activity calls are given as the source filed them. How the source made its calls: active means hit-call score of the fitted dose curve at least 0.9, where 1 is the maximum; inactive means score below 0.9.
Read-out: Secreted IgG (sIgG), gene 3500
Assay: BSK_BT_sIgG: BioMAP Diversity Plus: BT Assay for Secreted IgG (sIgG) Biomarker Activity (AID 2284226)
Details: primary human B cells with PBMC
Procedure: BSK_BT is a cell-based, multiplexed-readout assay that uses B cell and peripheral blood mononuclear cells, a human vascular primary cell co-culture, with measurements taken at 24 hours after chemical dosing in a microplate: 96-well plate.BSK_BT_sIgG is an assay component measured in the BSK_BT assay. It measures secreted IgG related to regulation of gene expression using ELISA technology.Data from the assay component BSK_BT_sIgG was analyzed at the endpoint, BSK_BT_sIgG, in the positive analysis fitting direction relative to DMSO as the negative control and baseline of activity. Using a type of cytokine quantitation reporter, gain or loss-of-signal activity can be used to understand protein changes. To generalize the intended target to other relatable targets, this assay endpoint is annotated to the 'immunoglobulin' intended target family, where the subfamily is 'IgG'.
The levels of cell surface (or secreted, indicated by the prefix "s") biomarker endpoints were measured by ELISA. Overt cytotoxicity to cells in confluent adherent cultures (all systems other than the BT system) was assessed by measuring total protein levels using sulforhodamine B (SRB) staining in parallel cultures at the time of biomarker measurements, indicated as SRB endpoints. For proliferation assays for adherent cell types, individual cell types are cultured at sub-confluence and relative cell numbers quantified by SRB staining at time points optimized for each system (48 h: 3C and CASM3C systems; 72 h: BT and HDF3CGF systems; 96 h: SAg system). SRB was performed by staining cells with 0.1% SRB after fixation with 10% TCA and reading wells at 560 nm.Viability and proliferation of PBMC (T cells) was quantified by Alamar Blue reduction for the SAg and BT systems. For PBMC viability (referred to as PBMC Cytotoxicity within the assay endpoint names), cells were plated (75,000/well in a 96-well plate) and then chemical samples added for 1 h before addition of activators, SEB and TSST-1 (20 ng/mL final concentration each). Cells were incubated for 90 h. Then, Alamar Blue (20 uL/well) (Invitrogen, Cat DAL1100) was added for 6 h, and the plates were read with a fluorescence microplate reader at 546/580 nm (excitation/emission). For PBMC proliferation, cells were plated and activated as above but incubated for only 16 h prior to addition of Alamar Blue. Plates were read after 6 h.

| Structure (SMILES) | outcome | AC50 |
| --- | --- | --- |
| CC(C=O)Cc1ccc2c(c1)OCO2 (stereo not given) | inactive |  |
| Cc1cc(Cl)ccc1OC(C)C(=O)O (stereo not given) | inactive |  |
| CCOC(=O)C(SP(=S)(OC)OC)c1ccccc1 (stereo not given) | inactive |  |
| O=[N+]([O-])c1cccc2ccccc12 | inactive |  |
| CC(C)=CC1C(C(=O)OCc2cccc(Oc3ccccc3)c2)C1(C)C (stereo not given) |  | 13.8 µM (active) |
| Cc1cc(C(C)(C)c2ccc(O)c(C)c2)ccc1O |  | 10 µM (active) |
| O=[N+]([O-])c1ccc(Nc2ccccc2)cc1 |  | 12.9 µM (active) |
| Cc1ccc(OP(=O)(Oc2ccc(C)cc2C)Oc2ccc(C)cc2C)c(C)c1 |  | 15.4 µM (active) |
| C=CC(Cl)CCl (stereo not given) | inactive |  |
| Cc1c([N+](=O)[O-])c(C)c([N+](=O)[O-])c(C(C)(C)C)c1[N+](=O)[O-] | inactive |  |
| O=S(=O)(c1ccc(Cl)cc1)c1cc(Cl)c(Cl)cc1Cl |  | 20 µM (active) |
| CCC(C)(C#N)N=NC(C)(C#N)CC (stereo not given) | inactive |  |
| OC(Cc1ccccc1Cl)(Cn1cncn1)C1(Cl)CC1 (stereo not given) |  | 20 µM (active) |
| CCOP(=O)(OCC)SCCSCC | inactive |  |
| CCOC(=O)CC(=O)CCl |  | 4.86 µM (active) |
| Cc1cccc(OP(=O)(Oc2cccc(C)c2)Oc2cccc(C)c2)c1 | inactive |  |
| CCOP(=O)(OCC)OC(=CCl)c1ccc(Cl)cc1Cl |  | 20 µM (active) |
| Oc1cccc(-c2ccccc2)c1 | inactive |  |
| CCCCN(CCCC)C(=S)[S-].CCCCN(CCCC)C(=S)[S-].[Ni+2] |  | 2.66 µM (active) |
| CC(C)N(C(=O)CCl)c1ccccc1 |  | 7.82 µM (active) |

| Structure (SMILES) | outcome | AC50 |
| --- | --- | --- |
| Cc1ccc2nc3sc(=O)sc3nc2c1 |  | 5 µM (active) |
| COCC(=O)N(c1c(C)cccc1C)[C@H](C)C(=O)OC | inactive |  |
| CC1(C)[C@H](C(=O)O[C@H](C#N)c2cccc(Oc3ccccc3)c2)[C@@H]1/C=C(\Cl)C(F)(F)F |  | 25.1 µM (active) and 28.9 µM (active) |
| O=C(O)COc1cc(Cl)c(Cl)cc1Cl | inactive |  |
| C#CCOC(=O)/C=C(C)/C=C/CC(C)CCCC(C)C (stereo not given) |  | 20 µM (active) |
| CCOP(=S)(OCC)OP(=S)(OCC)OCC | inactive |  |
| OC(Cc1ccccc1Cl)(Cn1[nH]cnc1=S)C1(Cl)CC1 (stereo not given) |  | 23.8 µM (active) |
| c1ccc2sc(SNC3CCCCC3)nc2c1 |  | 32 µM (active) |
| Nc1c(Oc2ccccc2)cc(O)c2c1C(=O)c1ccccc1C2=O | inactive |  |
| O=C(CCl)NCO | inactive |  |
| N#CCCC(Br)(C#N)CBr (stereo not given) |  | 7.61 µM (active) |
| CCN(CC)C(=O)C(Cl)=C(C)OP(=O)(OC)OC | inactive |  |
| [Cl][Sn]([c]1ccccc1)([c]1ccccc1)[c]1ccccc1 |  | 0.313 µM (active) |
| Oc1ccc(Cc2ccc(O)cc2)cc1 | inactive |  |
| CCOP(=S)(OCC)SCS(=O)(=O)C(C)(C)C | inactive |  |
| NC(=O)CCl | inactive |  |
| O=C1C=CC(=O)c2ccccc21 |  | 0.251 µM (active) |
| Oc1c(Br)cc(Br)cc1Br | inactive |  |
| Cc1ccccc1OP(=O)(Oc1ccccc1C)Oc1ccccc1C |  | 13.9 µM (active) |
| O=S(=O)(C(Cl)(Cl)Cl)C(Cl)(Cl)Cl |  | 2.2 µM (active) |

— PubChem BioAssay (EPA / NIEHS)
